Structures are written as SMILES. Screen size: about 2,300 compounds; about 1,400 (61%) were called active. Another 29% or so got no clear call; they are omitted. So high a share suggests a set chosen from earlier hits. Some of the results follow. Values without a mark were called inactive. Calls come from the whole dose curve; as a rule, active = well fitted inhibition curve with a large enough effect; inconclusive = small, poorly fitted or top-dose-only effect, or effect the other way; inactive = no such curve, though single readings can be large or run the other way.
% is set by controls: 0 for no effect and ±100 for the full control effect; potency is the fitted concentration of half-maximal effect.

The nature of the experiment: Confirmation screen for delayed death inhibitors of the malarial parasite plastid, 96 hour incubation. Note: nearly all actives have a fitted effect of over 60% in size. As to conditions: P. falciparum luciferase growth in erythrocytes; series mostly up to 28.7 µM; activity change, negative = inhibition: at the top concentration. The gist of the method:
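Erythrocytes infected with luciferase-expressing P. falciparum (2% hematocrit, 0.1% parasitemia final) in RPMI 1640 with 0.5% Albumax, exposed to compounds 96 h at 37 C, 5% CO2. Growth inhibition read as decreased luciferase luminescence.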
Take `CC1CCCN(Cc2c(O)ccc3c(=O)c(-c4nc5ccccc5s4)c(N)oc23)C1` (stereo not given): the Potency was 0.316 µM (active).
Same read-out and setting: as for `O=C1/C(=C/c2ccccc2F)SC(=S)N1CC(=O)N1CCCCC1c1cccnc1` (stereo not given), the figure is 10 µM (active); as for `CC[C@@H](C)C(NC(=O)OC(C)(C)C)c1cn([C@@H](CCCCNC(=O)OC(C)(C)C)C(=O)N2CCN(C(=O)OC(C)(C)C)CC2)nn1` (stereo not given in full), 1.26 µM (active); as for `CSc1nnc2c3ccccc3n(CCc3ccccc3)c2n1`, 15.8 µM (active).
As for `C/C(=C\C(=O)c1ccncc1)Nc1ccccc1O`, the Potency is 15.8 µM (active).
As for `C(=C\c1nc(N2CCCCCC2)c2ccccc2n1)/c1ccccc1`, the Potency was 6.31 µM (active).
With `CCn1nc(C)c(NC(=O)CC23CC4CC(CC(C4)C2)C3)c1C`, the “activity change, negative = inhibition” value was -11.8%.
Take `COc1ccccc1-n1nnnc1S(=O)(=O)Cc1ccc(Cl)cc1`: the Potency is 7.08 µM (active).
In the case of `O=C(N/N=C/c1ccc([N+](=O)[O-])cc1)c1cccc(N2CCCC2=O)c1`, the Potency is 10 µM (active).
The same measure, in the same setting: with `COc1ccc2nc3sc(C(=O)NCCN4CCc5ccccc5C4)cc3cc2c1` the figure was 2.24 µM (active).
Regarding `O=[N+]([O-])/C=C\c1ccc(N2CCCC2)c(F)c1`, the “activity change, negative = inhibition” value was -25.7%.
On to `N#C/C(=C\c1c(Oc2ccccc2Cl)nc2ccccn2c1=O)C(=O)NC1CCS(=O)(=O)C1` (stereo not given), for which the Potency is 12.6 µM (active).
As to `O=C(CSc1nc2c(sc3ccccc32)c(=O)n1-c1ccccc1)NCc1ccco1`, the Potency was 12.6 µM (active).
As for `Cn1c(=O)c2c([nH]c(=O)n2C)n(C)c1=O`, the “activity change, negative = inhibition” value is -20.4%.
With `CCC(=O)Nc1ccc2c(c1)ncn2-c1ccccc1OC`, the Potency is 11.2 µM (active).
Turning to `CCN1CCN(c2ncnc3c2c(-c2ccccc2)cn3-c2ccc(F)cc2)CC1`, the Potency was 10 µM (active).
`CC(C)n1nc(C(=O)Nc2cccc(S(=O)(=O)NCc3ccco3)c2)c2ccccc2c1=O`: the Potency is 7.94 µM (active).
`CSC1=NC(C)(C)C=C(/C=C/c2ccc(Cl)cc2Cl)N1`: the Potency was 1.78 µM (active).
The same measure, in the same setting: as for `Cc1ccc(-n2nc3c(=O)n(CCCC(=O)NCc4ccco4)nc(C)c3c2C)cc1`, the figure is 2.24 µM (active); as for `Cc1cccc(N(Cc2ccccc2)C(=O)CN2C(=O)NC3(CCCCC3C)C2=O)c1` (stereo not given), 11.2 µM (active); as for `CC(C)CC1NC(=S)N(Cc2ccccc2)C1=O` (stereo not given), 3.98 µM (active).
Take `O=C(Nc1cccc(Br)c1)c1ccc2snnc2c1`: the “activity change, negative = inhibition” value was -6.94%.
In the case of `CCc1ccc(/C=C2\SC(=S)N(CCCC(=O)Nc3ccccc3C(=O)O)C2=O)cc1`, the Potency was 15.8 µM (active).
In the case of `COc1ccc(C(=O)NC2CC2)cc1OC1CCN(Cc2ccccc2)CC1`, the Potency was 14.1 µM (active).
For `Cn1nnnc1Sc1ncnc2scc(-c3cccc(S(C)(=O)=O)c3)c12`, the Potency was 12.6 µM (active).
Turning to `COc1cc(CNc2cccc(C(=O)O)c2)cc(Br)c1OCC(=O)NC(C)(C)C`, the Potency is 12.6 µM (active).
As for `CC(C)[C@H](NC(=O)[C@@H]1Cc2c([nH]c3ccccc23)C2c3ccccc3C(=O)N21)C(=O)N1CCC[C@@H]1C(=O)O` (stereo not given in full), the Potency is 14.1 µM (active).
Regarding `CC(C)N(C(C)C)S(=O)(=O)c1ccc(N2CCc3ccccc3C2)nc1`, the Potency was 12.6 µM (active).
For the molecule `O=C(Nc1cc(Cl)ccc1N1CCCC1)C1=NN(c2ccccc2)C(=O)CC1`, the Potency is 12.6 µM (active).
As to `CCC(C)NC(=O)c1cc(Cl)c(NC(=O)C2=C(C)OCCS2)cc1OC` (stereo not given), the Potency was 10 µM (active).
Consider `CNC(=S)N(CCc1c(C)[nH]c2ccc(Cl)cc12)Cc1cccnc1`, for which the Potency is 12.6 µM (active).
On to `O=C1c2ccccc2-n2c1nc1ccccc1c2=O`, for which the Potency is 0.501 µM (active).
Consider `O=S1(=O)Nc2c(ccc3cccnc23)-c2ccccc21`, for which the Potency is 1.58 µM (active).
Take `C/C(=N\NC(=O)c1cccc(S(=O)(=O)N2CCOCC2)c1)c1ccc(O)cc1`: the Potency is 1 µM (active).
Take `COc1ccc([C@@]2(C(C)C)ON(c3ccccc3C(F)(F)F)C2=O)cc1`: the Potency was 0.501 µM (active).
The same measure, in the same setting: with `Cc1c(OC(C)C(=O)N2C[C@H]3C[C@@H](C2)c2cccc(=O)n2C3)ccc2c3c(c(=O)oc12)CCC3` (stereo not given in full) the figure was 11.2 µM (active).
Same read-out and setting: with `CCN(CC)S(=O)(=O)c1ccc(N2CCOCC2)c(NC(=O)C2CSC3(C)CCC(=O)N23)c1` (stereo not given) the figure was 5.62 µM (active); with `COc1ccccc1OCC(=O)Nc1ccc(S(=O)(=O)N2CCCCCC2)cc1`, 12.6 µM (active); with `Cc1nn(CCCC(=O)NCc2ccco2)c(=O)c2nn(-c3ccccc3)c(C)c12`, 11.2 µM (active).
As to `COc1ccc(C)c2sc(NC(=O)CCS(=O)(=O)c3ccccc3)nc12`, the “activity change, negative = inhibition” value is -23.6%.
With `CCCN1C(=O)c2ccccc2NC1c1ccc(OC)cc1O` (stereo not given), the Potency is 11.2 µM (active).
On to `COc1cccc(C(=O)/C=C/c2ccc(OCC#N)c(OC)c2)c1`, for which the Potency is 3.98 µM (active).
With `Cc1cccc(-n2c(C)cc(/C=N\NC(=O)c3cccs3)c2C)c1`, the Potency is 12.6 µM (active).
Take `CO[C@H]1[C@H](O[C@H]2O[C@@H](C)[C@@H](O[C@@H]3C[C@](C)(O)[C@H](O)[C@H](C)O3)[C@@H](N(C)C)[C@@H]2O)[C@@H](CC=O)C[C@@H](C)[C@@H](O[C@H]2CC[C@H](N(C)C)[C@H](C)O2)/C=C\C=C/C[C@@H](C)OC(=O)C[C@H]1O`: the Potency is 2.51 µM (active).
For the molecule `O=C(CCl)N1CCN(CC(=O)N2CCCC2)CC1`, the Potency was 14.1 µM (active).
Regarding `COC(=O)C(NC(=O)c1ccccc1C)(Nc1ncc(S(=O)(=O)c2ccc([N+](=O)[O-])cc2)s1)C(F)(F)F` (stereo not given), the Potency was 3.16 µM (active).
Consider `CC(=O)/C=C1/C(=O)Nc2ccccc21`, for which the Potency is 12.6 µM (active).
With `CCOC(=O)C(CC)(CC)C(=O)/C=C/c1ccc(Br)cc1`, the Potency is 6.31 µM (active).
Consider `CCOc1cc(/C=C/C(=O)Nc2ccc(C(=O)NCCN(CC)CC)cc2)ccc1OCC(C)C`, for which the Potency was 2 µM (active).
For the molecule `O=C(CSc1nc2ccccc2c(=O)[nH]1)Nc1cccc([N+](=O)[O-])c1`, the Potency is 14.1 µM (active).
On the same count and under the same terms, as for `Nc1nc(CCl)nc(N(c2ccccc2)c2ccccc2)n1`, the figure is 1.41 µM (active); as for `CCC1CN(C(=O)N2CCC(C(=O)NCc3cccc(OC)c3OC)CC2)c2cc(C)ccc2O1` (stereo not given), 11.2 µM (active).
As for `COc1ccc(Nc2cccc(Cl)c2)c(C(=O)O)c1`, the “activity change, negative = inhibition” value was -20.8%.
For the molecule `CCCC1O[C@@H]2CC3C4CCC5=CC(=O)C=C[C@]5(C)C4C(OC(C)=O)C[C@]3(C)[C@]2(C(=O)COC(C)=O)O1` (stereo not given in full), the Potency is 1.41 µM (active).
On to `Cc1ccc(C(=O)OCc2nnc(-c3ccc(Br)cc3)o2)cc1`, for which the “activity change, negative = inhibition” value was -5.53%.

Source of the values: PubChem BioAssay AID504848 (National Center for Advancing Translational Sciences (NCATS), 2011).
